Screening results as filed in PubChem.
HP1b chromo inh = HP1-beta chromodomain-methylated histone interaction inhibition. P83916. AlphaScreen HP1-beta / biotin-H3K9me3 peptide binding. Potency, µM (series often up to 114 µM), inactives show at the top dose activity change, negative = inhibition, usual class: inhibitors. 390,000 tested, 0.56% active; also: nearly all actives have a fitted effect of over 70% in size
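Compound inhibition of the preformed complex between 50 nM HP1-beta and 50 nM biotinylated H3K9me3 peptide was read by AlphaScreen. Buffer was PBS pH 7.4 with 0.01% Tween-20. Incubations ran 30 min at room temperature, with 10 ug/mL donor/acceptor beads.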
JMJD2A Tudor = JMJD2A Tudor domain (human) inhibition | O75164 | AlphaScreen JMJD2A-Tudor / H3K4me3 peptide binding | Potency, µM (top dose mostly 114 µM), for the others: top-dose activity change, negative = inhibition, actives largely listed as inhibitors | 390,000 tested, 4.4% active | AID 504339; also: % is scaled to controls: 0 for no effect and ±100 for the full control effect; nearly all actives have a fitted effect of over 50% in size
Sfp PPTase inh = Sfp phosphopantetheinyl transferase inhibition | AID 1490 | Potency, µM, for inactives: largest response in the series, negative = inhibition, usual class: inhibitors | Biochemical Sfp PPTase activity, qHTS | 310,000 tested, 3.5% active | Q9F4F7;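 also: the enzyme is Sfp with the accession as filed and its product quenches rhodamine fluorescence; 0% = enzyme reaction without inhibitor and -100% = no enzyme wells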
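With Hepes-Na pH 7.6 buffer containing 10 mM MgCl2, Sfp (15 nM) modified BHQ-2-YbbR (12.5 uM) using rhodamine-CoA (5 uM). Two reads 30 minutes apart at 525/598 nm yielded each well's rate.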
G9a block = inhibitors of human histone lysine methyltransferase G9a | Q96KQ7 | G9a H3K9 monomethylation, AlphaScreen, 2 h | Potency, µM (doses to about 102 µM), for the others: at the top dose activity, negative = inhibition, most hits filed as inhibitors | 350,000 tested, 8.8% active | AID 504332; also: % is scaled to controls: 0 for no effect and ±100 for the full control effect; nearly all actives have a fitted effect of over 75% in size
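Using a bead-based AlphaScreen, monomethylated H3K9 product from 2 h room-temperature reactions (G9a 20 nM, peptide 500 nM, SAM 20 uM) was detected with 0.5 ug/mL rabbit anti-H3K9me1 antibody.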
BAZ2B inh = BAZ2B (human) inhibition | Q9UIF8 | AlphaScreen BAZ2B-H3K14Ac peptide displacement | Potency, µM (doses to about 114 µM), for inactives: at the top dose activity change, negative = inhibition, hits mostly inhibitors | 360,000 tested, 4.4% active | AID 504333; also: % is scaled to controls: 0 for no effect and ±100 for the full control effect; nearly all actives have a fitted effect of over 60% in size
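Protein-peptide AlphaScreen: BAZ2B 50 nM, b-H3K14Ac 50 nM, 1x PBS pH 7.4 + 0.01% Tween-20. Preincubation 30 min RT; cpd 30 min RT (top 110 uM); beads 20 min RT, light-protected.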
Starred values were filed as active, the others as inactive; ? = inconclusive; · = not tested or not shown; [ ] = dose if it differs, or a comment. Sampled rows, rich in hits. Any-hit rate of the full collection: about 12%. Calls follow the shape of the dose curve; as a rule, active = well fitted curve in the direction sought with a large enough effect; inconclusive = small, poorly fitted or top-dose-only effect, or another doubt; inactive = no such curve, though single readings can be large; an effect the other way counts as inactive or inconclusive. Potency is read from the fitted curve at half-maximal effect.

SMILES | HP1b chromo inh | JMJD2A Tudor | Sfp PPTase inh | G9a block | BAZ2B inh
COc1ccccc1CNCC(=O)Nc1ccc(N2CCOCC2)cc1 | 8% | 40µM* | -8% | 4.5µM* | 50µM*
O=C(CN1CCN(Cc2ccc3c(c2)OCO3)CC1)Nc1ccc2[nH]c(=O)[nH]c2c1 | 13% | -9% | · | · | ·
Cc1cccc(C)c1OCC(=O)NNC(=S)NC(=O)C1CC1 | 50% | -13% | 25% | 20µM* | -2%
Cc1cc(C)nc(-n2nc(C)c3c2N(Cc2ccccc2)C(=O)CC3c2ccc(Cl)cc2)n1 (configuration not stated) | 39% | -20% | · | -25%[59 µM] | -38%
O=C(NNc1ccc([N+](=O)[O-])cc1)c1ccccc1F | 13% | -26% | -8% | 35µM* | -38%
CC(=O)N1CCN(c2ccccc2NC(=O)c2ccc(Br)o2)CC1 | 13% | 2% | 20% | -7% | -4%
COc1c(C)cc(Br)cc1C(=O)NC(=S)Nc1ccc(Cl)c(C(=O)O)c1 | 18% | -20% | -16% | 50µM* | -2%
O=C(CN(Cc1ccccc1)C(=O)CNS(=O)(=O)c1ccccc1)NCc1ccco1 | -1% | 79µM* | 10% | -11% | -4%
CC(NC(=O)c1ccc(Cn2cc([N+](=O)[O-])cn2)cc1)c1ccccc1 (configuration not stated) | 9% | 50µM* | 3% | -9%[59 µM] | 8%
CN(C)CCN(Cc1ccccc1)S(=O)(=O)c1ccc(-c2ccc(=O)[nH]n2)s1 | 27% | -34% | 18% | -17% | -12%
CC(=O)N[C@H](Cc1c[nH]c2ccccc12)C(=O)O | 23% | -17% | · | · | ·
O=C(NCc1ccccc1Cl)c1ccc(CS(=O)(=O)c2ccc(Br)cc2)o1 | 12% | -10% | · | -22%[59 µM] | -12%
Cc1ccc(N=C2C(=S)N(c3ccc(C)cc3)C(=N)N2/N=C/c2ccc(Cl)cc2)cc1 | 3.5µM* | ? | 40µM* | ? | ?
N/C(=N\OC(=O)c1ccco1)c1ccc(Br)cc1 | 11% | -7%[11.4 µM] | 6% | 8% | -23%
C/C(=N\NC(=S)Nc1ccccc1C)C1Cc2ccccc2C(=O)O1 (configuration not stated) | 11% | -31% | -11% | 50µM* | -26%
CCn1c(SCC(=O)NC(C)(C)C)nnc1-c1ccccn1 | 29% | -1% | 17% | 56µM* | ?
Cc1ccc(/C=C/C(=O)N2CCc3ccccc32)o1 | 45µM* | 40µM* | 28µM* | 22µM* | 45µM*
C/C(=C\c1ccccc1)CN1CCC(C(=O)N2CCC(C)CC2)CC1 | -30% | -1%[11.4 µM] | -10% | 10µM* | ?
CC(=O)C[C@H]1c2cc(C(F)(F)F)ccc2S(=O)(=O)N1C1CCCCC1 | 38% | 1% | · | · | ·
CC1CN(C(=S)Nc2ccc(Cl)cc2)CC(C)O1 (configuration not stated) | 32% | 1% | -5% | -14% | 5%
O=C(CN1CCN(c2ccccc2F)CC1)Nc1ccccc1F | 36% | -14% | 5% | 50µM* | -14%
Cc1cc(O)c(C(C)C)cc1N=C1CSC(=O)N1 | 1% | -26% | 56µM* | ? | -8%
COC(=O)c1cc(S(=O)(=O)N2CCCCC2)ccc1N1CCOCC1 | 23% | -6% | · | 50µM* | 4%
Oc1c(Br)cc(C2N=C(c3ccccc3Cl)NO2)cc1Br (configuration not stated) | ? | 40µM* | -14% | 36%[0.501 µM] | -27%
Cc1ccc2c(c1)NC(=O)C(CC(=O)Nc1ccc(Br)c(C)c1)O2 (configuration not stated) | 29% | -16% | ? | -5% | -3%
SMILES | HP1b chromo inh | JMJD2A Tudor | Sfp PPTase inh | G9a block | BAZ2B inh
Cc1ccc(CCNC(=O)C2CC(c3ccccc3C(F)(F)F)=NO2)cc1 (configuration not stated) | 60% | 10% | 4% | -1%[59 µM] | 11%
CCN1CCN(c2nc3ccccc3nc2C(C#N)C(=O)OCc2ccccc2)CC1 (configuration not stated) | -6% | ? | 3% | 40µM* | -35%
CCOC(=O)c1c(NS(C)(=O)=O)sc2c1CCC(C)C2 (configuration not stated) | 4% | -35% | -14% | 56µM* | ?
COc1ccc(-n2nc(C(=O)NCC(=O)NCCC3=CCCCC3)c3ccccc3c2=O)cc1OC | -8% | -13% | 6% | 50µM* | 3%
CCCCOC(=O)Cn1c(=O)n(CC(=O)OCCCC)c2ccccc21 | 38% | 2% | 20% | 27% | 0%
CC1(C)CC(=O)C=C(Nc2ccc(F)cc2F)C1 | 36% | -5% | 8% | ? | -18%
